Experimental data as given in PubChem BioAssay (Tox21).
Inconclusive results are not listed. Values without a mark were called inactive. The source made the active and inactive calls. Calls come from the whole dose curve; as a rule, active = well fitted cell-killing curve with a large enough effect in the repeat runs; inconclusive = weak or mixed curves; inactive = flat fitted curve, though single readings scatter.

experiment: qHTS assay to identify small molecule antagonists of the estrogen related receptor (ERR) signaling pathway from Tox21 library - cell viability counter screen (AID 1224834); settings: ERR reporter cells viability, CellTiter-Fluor, 17.5 h; series mostly up to 92.4 µM; viability change, negative = cytotoxic: at the top concentration; note: nearly all actives have a fitted effect of over 30% in size
From the text: National Center for Advancing Translational Sciences [NCATS]
NIH Chemical Genomics Center [NCGC]
U.S. Environmental Protection Agency [EPA]
National Institutes of Environmental Health Sciences [NIEHS]
National Toxicology Program [NTP]
U.S. Food and Drug Administration [FDA]
Estrogen related receptors (ERRs), the first orphan nuclear receptors discovered, play an important role in the control of cellular energy metabolism. ERRs are required for high-energy production in response to the environmental challenges. ERR-alpha was also identified as an adverse marker for breast cancer progression; ERR-alpha-positive tumors have a poor prognosis. To screen and to identify environmental compounds that perturb the ERR signaling pathways could provide valuable information for potential therapeutic or preventive measures in the treatment of metabolic disease. To differentiate true ERR antagonists or agonist from cytotoxic substances, the assay is multiplexed with cell viability assay.
Tox21 Assay Protocol Summary:
The ERR cells were dispensed at 2,000 cells/5 ul/well in 1536-well white plates using a Multidrop dispenser. After the assay plates were incubated at a 37 C/5% CO2 incubator for 6 hours, 23 nL of compounds dissolved in DMSO, positive and negative controls or DMSO only was transferred to the assay plate by a pin tool. The plates were incubated at 37 C for 17.5 hours. 1 ul/well of CellTiter-Fluor reagent was added into the assay plates using a Flying Reagent Dispenser. After 30-minute incubation at 37 C/5% CO2, the fluorescence intensity in the plates was measured using a ViewLux plate reader.
% is set by controls: 0 for no effect and ±100 for the full control effect; potency is the fitted concentration of half-maximal effect.

| Compound | viability change, negative = cytotoxic | Potency |
| --- | --- | --- |
| CC(=O)OCC(=O)[C@H]1CC[C@H]2[C@@H]3CCC4=CC(=O)CC[C@]4(C)[C@H]3CC[C@]12C | 1.66% [at 42.5 µM] | – |
| CO[C@H]1O[C@H](CO)[C@@H](O)[C@H](O)[C@H]1O | -0.487% | – |
| CC(C)CCCCCCOC(=O)CCCCC(=O)OCCCCCCC(C)C | 3.27% | – |
| Cc1oc(C)c(C(=O)Nc2ccccc2)c1C | -2.49% | – |
| O=C(CCCCCCCCC#CI)Oc1ccccc1 | 1.85% [at 42.5 µM] | – |
| CCCCC(=O)O[C@]1(C(=O)CO)CC[C@H]2[C@@H]3CCC4=CC(=O)CC[C@]4(C)[C@H]3[C@@H](O)C[C@@]21C | -0.304% [at 42.5 µM] | – |
| CCCCC1C(=O)N(c2ccccc2)N(c2ccc(O)cc2)C1=O (stereo not given) | – | 18.8 µM (active) |
| CCC(C(=O)OCCOCCN(CC)CC)c1ccccc1 (stereo not given) | -3.04% [at 42.5 µM] | – |
| Nc1nccs1 | 4.43% | – |
| CC(C)(O)c1ccccc1CC[C@@H](SCC1(CC(=O)O)CC1)c1cccc(/C=C/c2ccc3ccc(Cl)cc3n2)c1 | 2.4% [at 42.5 µM] | – |
| Nc1ccc(S(=O)(=O)O)cc1 | -0.925% | – |
| CCOC(=O)[C@@H](C)Oc1ccc(Oc2nc3ccc(Cl)cc3o2)cc1 | -0.905% | – |
| O=C(O)c1ccc(CO)o1 | -0.92% | – |
| NCC1CCCC(CN)C1 (stereo not given) | -0.979% | – |
| CCCCN(CCCC)CCCOC(=O)c1ccc(N)cc1 | -3.44% [at 42.5 µM] | – |
| C[C@@H]1C[C@H]2[C@@H]3CCC4=CC(=O)C=C[C@]4(C)[C@@]3(F)[C@@H](O)C[C@]2(C)[C@@]1(O)C(=O)CO | -5.64% | – |
| CN1C(=O)CC(C)(c2ccccc2)C1=O (stereo not given) | 1.34% [at 42.5 µM] | – |
| CCCCC/C(=C\c1ccccc1)CO | -9.91% | – |
| C[Si]1(C)O[Si](C)(C)O[Si](C)(C)O1 | -1.44% | – |
| C=CCCCCCCCCCCCCCCCC | 0.934% [at 8.39 µM] | – |

| Compound | viability change, negative = cytotoxic | Potency |
| --- | --- | --- |
| [O]=[Bi] | 0.391% [at 8.39 µM] | – |
| CC(C)C(OC(=O)c1ccccc1)C(C)(C)COC(=O)c1ccccc1 (stereo not given) | -1.23% | – |
| Fc1ccccc1[C@@H](F)COC1CCC(Nc2ncnc3[nH]ncc23)CC1 (stereo not given in full) | – | 30.6 µM (active) |
| CC(C)=CC=O | 0.685% | – |
| Cc1ccccc1N1C(=O)c2cc(S(N)(=O)=O)c(Cl)cc2NC1C (stereo not given) | 0.0148% [at 42.5 µM] | – |
| OCC1CC=CCC1 (stereo not given) | 0.812% | – |
| COCC(O)CO (stereo not given) | 2.72% | – |
| OC(CCCN1CCCCC1)(c1ccccc1)c1ccccc1 | 2.68% [at 42.5 µM] | – |
| COC(=O)c1cc(Cl)ccc1NS(=O)(=O)C(F)(F)F | -0.163% [at 42.5 µM] | – |
| CCOC(=O)OCC | 0.254% | – |
| CCCCCCCCCCOS(=O)(=O)O | -0.124% | – |
| CCC(C(=O)OCCN(CC)CC)c1ccccc1 (stereo not given) | 1.58% [at 42.5 µM] | – |
| COCc1c(C(C)C)nc(C(C)C)c(/C=C/[C@@H](O)C[C@@H](O)CC(=O)O)c1-c1ccc(F)cc1 | – | inactive |
| O=C(O)c1c(O)c(-c2ccccc2)nc2ccccc12 | 4.21% [at 42.5 µM] | – |
| CCc1nn(CCCN2CCN(c3cccc(Cl)c3)CC2)c(=O)n1CCOc1ccccc1 | – | 29.8 µM (active) |
| O=[N+]([O-])c1cccc(S(=O)(=O)NCCNS(=O)(=O)c2cccc([N+](=O)[O-])c2)c1 | -6.38% [at 42.5 µM] | – |
| CC(=N\O)/C(C)=N/O | -0.468% | – |
| NC(=O)Nc1ccc(Cl)c(Cl)c1 | 0.546% | – |
| CN(C)CCOC1=Cc2ccccc2Sc2ccc(Cl)cc21 | -10.9% [at 42.5 µM] | – |
| CCc1cccc(N(C)C(N)=Nc2cccc3ccccc23)c1 | -5.04% [at 42.5 µM] | – |
